Drawing on PubChem BioAssay AID372 (MTDP, 2006), this text covers inhibition for 28 compounds.

The campaign covered roughly 100,000 compounds. About 770 (0.77%) were called active. Rule as the data show it: active = inhibition above about 50%; inactive = the rest. Shown is part of a subset that was picked to be rich in actives.

Broadly, the inhibition is the percentage by which the read-out fell short of the control.

This assay has as its target Gag-Pol polyprotein (Human immunodeficiency virus type 1 group M subtype B (isolate HXB2)) (UniProt P04585). Kind of assay: RNase H inhibition, HIV 1 Gag Pol polyprotein, FRET biochemical assay, screening (AID 372). Conditions: HIV-1 RT RNase H, FRET RNA/DNA substrate fluorescence; at 10 µM; hits give high values.
For the compound `O=C1C=C/C(=N\S(=O)(=O)c2ccc(Cl)c([N+](=O)[O-])c2)c2ccccc21`, the inhibition is 34% (inactive). As to `COc1cccc(OCCCOc2ccccc2[N+](=O)[O-])c1`, the inhibition is 14% (inactive). As for `Clc1cccc(Cl)c1OCCN1CCCC1`, the inhibition was 56% (active). Take `CC(C)C(=O)NC(c1ccc(N(C)C)cc1)c1ccc2cccnc2c1O` (stereo not drawn): the inhibition is 7% (inactive). In the case of `CCCCOC(=O)C1=C(C)NC(=O)NC1c1ccc(Br)cc1` (stereo not drawn), the inhibition is 23% (inactive). `CCOC(=O)C1=c2s/c(=C\c3cccnc3)c(=O)n2C(N)=C(C#N)C1c1cccnc1` (stereo not drawn): the inhibition is 7% (inactive). To `CCOC(=O)c1c(NC(=S)NC(=O)c2ccccc2)sc2c1CC(C(C)C)OC2` (stereo not drawn) belongs 12% (inactive); to `Clc1ccc(Nc2nc(Nc3ccc(Cl)cc3)nc(N3CCOCC3)n2)cc1`, 11% (inactive). To `COc1ccc(Br)cc1/C=C1\SC(N2CCCC2)=NC1=O` belongs 19% (inactive). For `O=C1NC(=O)c2ccc3c4c(ccc1c24)CC3` the value was 2% (inactive). For the compound `O=C(c1nn2c(C(F)(F)F)cc(-c3ccc(F)cc3)nc2c1Cl)N1CCOCC1`, the inhibition is 3% (inactive).

For the compound `C=CCOC(=O)C1=C(C)N(CC)C(=O)NC1c1ccc(Br)cc1` (stereo not drawn), the inhibition was 4% (inactive). To `Cn1c(=O)c2c(nc(Sc3nc4ccccc4o3)n2C)n(C)c1=O` belongs 0% (inactive); to `O=C(/C=C/c1ccc(-c2ccc(Cl)cc2)o1)c1ccccc1`, 20% (inactive). To `O=[N+]([O-])c1ccc(Cl)c(C=Nn2c(-c3ccc(Cl)cc3Cl)n[nH]c2=S)c1` belongs 16% (inactive); to `CCOC(=O)c1c(NC(=O)CN2C(=O)S/C(=C\c3ccccc3)C2=O)sc2c1CCCC2`, 10% (inactive). Turning to `COC(=O)c1ccc(COc2ccc3c(c2)oc(=O)c2ccccc23)cc1`, the inhibition was 48% (inactive). Regarding `CCc1ccc2oc(-c3ccc(NC(=S)NC(=O)c4cccc(F)c4)cc3)nc2c1`, the inhibition was 59% (active). With `COc1ccc(C(=O)Nc2ccc(I)cc2Cl)cc1OC`, the inhibition is 8% (inactive). For `O=C(COc1ccc2ccccc2c1)N/N=C\c1cc(O)c(O)c(Br)c1` the value was 73% (active); for `CC1=NN(c2ccc(S(N)(=O)=O)cc2)C(=O)/C1=C\c1ccc(-c2ccc(Cl)c(C(=O)O)c2)o1`, 6% (inactive); for `O=C(N/N=C/c1ccc(O)c(O)c1)c1ccc([N+](=O)[O-])cc1`, 51% (active).

Regarding `COc1ccc(/C=C2/SC(=S)N(C)C2=O)cc1O`, the inhibition is 43% (inactive). For `O=C(/C=C/c1ccc(Cl)cc1)Nc1ccc(-c2nc3ccccc3o2)cc1` the value was 52% (active); for `COc1cccc2cc(C(C)=O)c(=O)oc12`, 3% (inactive). To `CCc1ncc(C(O)c2ccccc2OC)n1C` (stereo not drawn) belongs 5% (inactive); to `CSc1ccc(S(=O)(=O)N(CC(=O)NC2CCCCC2)c2ccc(C)cc2)cc1`, 13% (inactive). For `CC(=O)c1c(C)nc(-c2ccc(Cl)cc2)nc1NC(=O)c1ccccc1`, the inhibition is 59% (active).
